Results from PubChem BioAssay AID504545 (Broad Institute, 2011).
Measured potencies and affinities stand elsewhere. Results filed as inconclusive are left out. How the calls were made is not given here.

Molecular target: Cyclin-dependent kinase 5 activator 1 (Homo sapiens) + Cyclin-dependent kinase 5 (Homo sapiens) (UniProt Q15078+Q00535)
Assay: CDK5/p35 kinase inhibitors, dose response, biochemical, cherry-picked samples, set 2 (AID 504545)
Details: biochemical plate reader; series mostly up to 30 µM; activity change, negative = inhibition: at the top concentration

Chain of Cyclin-dependent kinase 5 activator 1 (Homo sapiens) + Cyclin-dependent kinase 5 (Homo sapiens) (Q00535 whole entry, looked up): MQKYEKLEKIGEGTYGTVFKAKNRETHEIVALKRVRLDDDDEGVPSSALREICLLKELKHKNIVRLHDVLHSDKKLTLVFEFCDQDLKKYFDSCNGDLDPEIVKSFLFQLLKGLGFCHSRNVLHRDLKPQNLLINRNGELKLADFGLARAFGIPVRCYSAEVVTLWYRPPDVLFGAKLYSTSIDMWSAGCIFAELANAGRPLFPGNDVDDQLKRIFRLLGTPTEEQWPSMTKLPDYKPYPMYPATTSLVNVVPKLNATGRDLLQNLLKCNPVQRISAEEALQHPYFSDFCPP
Chain of Cyclin-dependent kinase 5 activator 1 (Homo sapiens) + Cyclin-dependent kinase 5 (Homo sapiens) (Q15078 whole entry, looked up): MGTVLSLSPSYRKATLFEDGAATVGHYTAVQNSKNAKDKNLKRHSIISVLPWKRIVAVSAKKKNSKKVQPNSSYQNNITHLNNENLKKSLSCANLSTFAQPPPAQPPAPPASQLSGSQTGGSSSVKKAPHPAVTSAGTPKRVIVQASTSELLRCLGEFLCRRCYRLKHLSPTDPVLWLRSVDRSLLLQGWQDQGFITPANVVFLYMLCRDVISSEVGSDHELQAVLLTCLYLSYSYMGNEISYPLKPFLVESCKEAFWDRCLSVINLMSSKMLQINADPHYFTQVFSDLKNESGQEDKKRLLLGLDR

Activity change, negative = inhibition, inactive:
Cc1ccc2nc(Cl)c(C#N)cc2c1 8.05%, O=C(NNC(=O)c1cccs1)c1ccccc1 -8.86%, Cc1nc(Nc2ccccc2)sc1C(=O)c1ccc(F)cc1 -0.33%, COc1cccc(C(=O)N2CCN(c3ccccn3)CC2)c1 11.5%, CC(=O)[C@H]1CC[C@H]2[C@@H]3CC=C4C[C@@H](OS(=O)(=O)O)CC[C@]4(C)[C@H]3CC[C@]12C -5.29%, O=C(O)c1ccc(/C=N/Nc2ncc(C(F)(F)F)cc2Cl)cc1 -5.86%, CN(C)N1C(N)=C(C#N)C(c2cccs2)C2=C1CCCC2=O (stereo not drawn) -19.4%, S=C(c1ccc(OCc2ccccc2)cc1)N1CCCC1 -1.92%, COc1ccc(C(=O)N2CCN(c3ccccn3)CC2)cc1 7.99%, Cc1ccc2nc(NCc3ccccc3)c(C#N)cc2c1 15.1%, O=C(c1ccc(F)cc1)c1cnc(Nc2ccccc2)s1 -8.57%, Nc1ncnc2c1ncn2C1OC(CO)C(O)C1O (stereo not drawn) -1.99%, Cc1ccc(Nc2nc(NCCO)nc3c2cnn3C)cc1Cl -6.44%, O=[N+]([O-])c1ccc2c(c1)/C(=N\O)c1ccccc1-2 -11.8%, NC(=S)N/N=C/c1c(O)c(Br)cc2oc3c(c12)CCCC3 -15.6%, Clc1cccc(Cl)c1/C=N/Nc1c(Cl)cncc1Cl -9.72%, Cc1nc(Nc2ccccc2)sc1C(=O)c1ccccc1 -4.27%, Oc1ccc(/C=N/Nc2cccc(Cl)n2)c(O)c1 -0.378%, Cc1cccc(/N=C/c2c(O)ccc3oc4c(c23)CCCC4)n1 4.05%, COc1ccc2nc(C)cc(Nc3ccc(C)cc3)c2c1 7.73%, Oc1cccc(C=NNc2ccccn2)c1 7.41%, Cc1ccc(C(=O)O/N=C(\N)c2ccccn2)cc1C 12.2%, COc1cccc(OC)c1C(=O)N1CCN(c2ccccn2)CC1 7.96%, O=C(c1ccc2c(c1)OCCO2)N1CCN(c2ccccn2)CC1 18.1%, CC(C)n1cnc2c(N(C)c3cccc(Cl)c3)nc(N(CCO)CCO)nc21 3.33%, O=C(c1ccc2c(c1)OCO2)N1CCN(c2ccccn2)CC1 13.9%, COc1ccc(Nc2nc(N)c(C(=O)c3ccc(F)cc3)s2)cc1 -13.6%, Cc1ccc2[nH]c(C(F)(F)F)cc(=O)c2c1 12.4%
